Rango dissoc inh – qHTS Assay for Inhibitors of RanGTP induced Rango (Ran-regulated importin-beta cargo) - Importin beta complex dissociation | Snurportin-1 (Homo sapiens) + GTP-binding nuclear protein Ran (Homo sapiens) + Importin … | Biochemical FRET Rango-importin beta, RanGTP-induced dissociation | Potency, µM (series often up to 46.1 µM), without a hit: top-dose activity change, negative = inhibition | 0.071% of 340,000 active; also: potency is read from the fitted curve at half-maximal effect; % of control where 0% means no effect; nearly all actives have a fitted effect of over 45% in size
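Two FRET readings bracket the reaction: one 5 min after compound meets Rango–importin beta, another 45 min after RanGTP-RCC1 (0.6 uM Ran, 0.2 uM RCC1, 2 mM GTP) is added. Only the second defines inhibition.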
MmCpn inh – Inhibitors of TCP-1 ring complex (TRiC) of Methanococcus maripaludis (MmCpn): qHTS. Chaperonin Mm-Cpn (Methanococcus maripaludis). purified Mm-Cpn ATPase, ADP Transcreener TR-FRET. Potency, µM (titrated, usually from 76.9 µM), inactives show at the top dose activity, negative = inhibition, usual class: inhibitors. 0.031% of 330,000 active; active = well fitted inhibition curve with a large enough effect; inconclusive = small, poorly fitted or top-dose-only effect; also: potency is read from the fitted curve at half-maximal effect; % is scaled to controls: 0 for no effect and ±100 for the full control effect; nearly all actives have a fitted effect of over 80% in size
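ATP (10 uM final) was added to archaeal chaperonin (25 nM final) after 10 min exposure to test compound at 37°C; after 30 min further incubation, ADP was detected by competitive TR-FRET.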
Rango-impB inh – qHTS Assay for Inhibitors of Rango (Ran-regulated importin-beta cargo) - Importin beta complex formation; Importin subunit beta-1 (Homo sapiens), Q14974; Rango CFP/YFP FRET sensor + importin beta, 45 min; Potency, µM (doses to about 92.2 µM), without a hit: at the top dose inhibition of complex formation; 0.031% of 340,000 active;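 also: potency is read from the fitted curve at half-maximal effect; 0% = DMSO wells and 100% = buffer wells lacking importin beta; nearly all actives have a fitted effect of over 15% in size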
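FRET biosensor (snurportin 1 IBB flanked by EYFP and cerulean), 50 nM, with compound 5 min, then 0.125 microM importin beta in PBS, 1 mM DTT, 0.02% Tween-20, 0.1% BSA. CFP/YFP ratio read after 45 min at room temperature; pre-read flags interference.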
D3 antag – qHTS of D3 Dopamine Receptor Antagonist: qHTS | D(3) dopamine receptor (Homo sapiens), P35462 | D3R cells, DiscoveRx beta-arrestin luminescence, antagonist mode; active compounds read low | max response, negative = inhibition, % | 2.5% of 360,000 active | AID 652054, 2013; in the data active = max response below about -50%; inconclusive = no clear call, values can overlap the other calls; also: % is scaled to controls: 0 for no effect and ±100 for the full control effect
Target sequence (P35462 whole entry, looked up): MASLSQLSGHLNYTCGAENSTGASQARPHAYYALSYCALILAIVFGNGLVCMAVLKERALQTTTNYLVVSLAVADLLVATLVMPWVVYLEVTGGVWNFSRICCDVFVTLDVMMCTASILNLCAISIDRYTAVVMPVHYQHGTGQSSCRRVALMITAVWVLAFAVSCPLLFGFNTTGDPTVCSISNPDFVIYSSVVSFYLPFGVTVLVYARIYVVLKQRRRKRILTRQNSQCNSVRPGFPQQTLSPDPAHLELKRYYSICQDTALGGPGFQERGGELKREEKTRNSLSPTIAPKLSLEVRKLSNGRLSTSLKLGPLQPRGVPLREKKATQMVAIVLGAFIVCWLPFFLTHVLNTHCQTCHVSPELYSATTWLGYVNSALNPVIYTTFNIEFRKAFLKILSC
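Cells plated overnight at 1500 cells/well, then exposed to library compounds with dopamine controls for 90 minutes at 37 degrees C. DiscoveRx reagent added for 30–60 minutes at room temperature; luminescence read, quantitative HTS format.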
TSG101-PTAP inh – qHTS Assay for Iinhibitors of HIV-1 Budding by Blocking the Interaction of PTAP/TSG101; Tumor susceptibility gene 101 protein (Homo sapiens), Q99816; Fluorescence polarization, FITC-PTAP peptide / Tsg101 binding; Potency, µM (top dose mostly 115 µM), for inactives: top-dose activity change, negative = inhibition, most hits filed as inhibitors; 340,000 tested, under 10 active; active = well fitted inhibition curve with a large enough effect in the main read-out, with a control signal flat, not every such curve was filed as active; inconclusive = small, poorly fitted or top-dose-only effect, or effect the other way, or a change in a side signal; inactive = no such curve, though single readings can be large or run the other way; also: potency is read from the fitted curve at half-maximal effect; % of control where 0% means no effect
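FP read-out: FITC-PTAP peptide, 50 nM final, binding Tsg101 binding domain, 10 uM final; 20 min, r.t.; 10 mM HEPES pH 7.5, 0.15 M NaCl, 0.01% Tween 20, 3 mM EDTA, 0.1 mM TCEP.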
D3 ag – qHTS of D3 Dopamine Receptor Agonist: qHTS; D3R DiscoveRx beta-arrestin cells, luminescence, 90 min; max activation, %; 0.58% of 410,000 active; in the data active = max activation above about 30%; also: 0% is about no effect
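Agonist mode: compounds and dopamine controls were applied to plated cells for 90 min at 37 degrees C after an overnight attachment at 1500 cells/well. Luminescent read-out followed 30 - 60 minutes at room temperature with DiscoveRx detection reagent.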
Starred values were filed as active, the others as inactive; ? = inconclusive; . = no result given; [ ] = remark or other dose. Hits are enriched below; roughly 2.9% of the tested compounds scored in any of these assays. Unless noted, calls follow the shape of the full dose curve.

SMILES | Rango dissoc inh | MmCpn inh | Rango-impB inh | D3 antag | TSG101-PTAP inh | D3 ag
c1ccc2[nH]ccc2c1 | . | . | . | . | . | 50*
CSc1ccc(C2C(C#N)=C(N)Oc3c2ccc(=O)c2c(C)oc(C)c32)cc1 (stereo not given) | ? | -1% | ? | -51* | 6% | -13
CC1CCN(CCCCOc2cccc(C(C)C)c2)CC1 | ? | -1% | 0% | -108* | 0% | -20
C=Cc1ccc(CC2(C)C(=O)Nc3c(Cl)cccc32)cc1 (stereo not given) | . | . | . | -67* | . | -4
CN(C)C(=O)N1CCN(S(=O)(=O)c2ccc3ccccc3c2)CC1 | 11% | -3% | 4% | -11 | -1% | 30*
C[C@@H]1CN([C@H](C)CO)C(=O)c2cc(NC(=O)Nc3ccc4c(c3)OCO4)ccc2O[C@H]1CN(C)Cc1ccncc1 | 3% | 0% | 2% | 4 | -2% | 32*
COc1ccc(-c2c(-c3ccccc3OC)sc3ccccc23)cc1C=O | -9% | ? | 3% | -60* | 0% | -2
COc1ccc2[nH]cc(C(O)CN3CCN(c4ccccc4F)CC3)c2c1 (stereo not given) | 4% | 1% | 1% | -63* | 1% | -25
Cc1c(C2(O)CCCCC2)[nH]c2ccc(C(F)(F)F)cc12 | -19% | -2% | 0% | 0 | . | 14
CO[C@H]1C[C@@H]2CC[C@@H](C)[C@@](O)(O2)C(=O)C(=O)N2CCCC[C@H]2C(=O)O[C@H]([C@H](C)C[C@@H]2CC[C@@H](OCCO)[C@H](OC)C2)CC(=O)[C@H](C)/C=C(\C)[C@@H](O)[C@@H](OC)C(=O)[C@H](C)C[C@H](C)/C=C/C=C/C=C/1C | . | . | . | . | . | -7
CCOC(=O)C1CCN(CCCSc2ccccc2)CC1 | 0% | . | 1% | ? | -1% | -8
CCOC(=O)C(=CNc1cc(Cl)c(-c2ccco2)c(Cl)c1)C(=O)OCC | -11% | -5% | -2% | 1 | -11% | 1
C[C@]12C=C[C@H](O)CC1=CCC1C2CC[C@@]2(C)C1CCC21OCCO1 (stereo not given in full) | 9% | 2% | 2% | 29 | 0% | 13
O=C(NCC1CCCO1)c1cccc2c1C(=O)c1ccc(N3CCC(Cc4ccccc4)CC3)cc1S2(=O)=O (stereo not given) | ? | -18% | ? | 134 | ? | 50*
CCN(C(=O)CSc1nc2ccccc2nc1Cc1cccc(OC)c1)c1cccc(C)c1 | . | . | . | . | . | -16
COc1ccccc1N1CCN(CC(O)COc2ccc(C)cc2C)CC1 (stereo not given) | -11% | -1% | 0% | -94* | -3% | -20
Cc1ccc(Cl)cc1NC(=O)CN(C)S(=O)(=O)c1ccc2c(c1)n(C)c(=O)c(=O)n2C | . | . | . | . | . | -11
COc1ccc(N2CCN(C(=O)c3cccc(NC(=O)c4nsc5ccccc45)c3)CC2)cc1 | . | . | . | . | . | 18
O=S(=O)(N/N=C/c1cccc(OC2CSC2)c1)c1ccccc1 | -8% | 1% | 3% | -66* | -1% | -10
Cc1ccccc1N=Nc1ccc(O)c2ncccc12 | -4% | 2% | -1% | -117* | -2% | -4
COCCCn1c(=N)c(S(=O)(=O)c2ccccc2)cc2c(=O)n3cccc(C)c3nc21 | . | . | . | . | . | 5
CC(CN1CCCCC1)OC(=O)c1ccc(Cl)cc1Cl (stereo not given) | -2% | 2% | 4% | ? | -3% | -16
COc1cccc(NC(=O)c2ccc(-c3nc(COc4ccccc4)c(C)o3)cc2)c1 | . | . | . | . | . | 62*
COc1ccc(-c2c[n+](CC(=O)c3ccccc3)c3n2CCCCC3)cc1 | -1% | 0% | -1% | -61* | -4% | -22
CS(=O)(=O)c1cc([N+](=O)[O-])c(Sc2nc3ccccc3[nH]2)c([N+](=O)[O-])c1 | 3% | -29% | 3% | -51* | -3% | -24
SMILES | Rango dissoc inh | MmCpn inh | Rango-impB inh | D3 antag | TSG101-PTAP inh | D3 ag
CCOc1ccccc1C(=O)NCCN1CCC(n2c(=O)[nH]c3ccccc32)CC1 | . | . | . | -29 | . | -14
O=C(O)CCc1c(C(=O)O)[nH]c2ccccc12 | -1% | 2% | -3% | 11 | -6% | -9
C/C(=N\NS(=O)(=O)c1ccc(Cl)c([N+](=O)[O-])c1)c1cc2ccccc2o1 | -9% | 1% | -2% | -98* | -10% | 3
CCn1c(=O)sc2cc(NS(=O)(=O)c3ccc(F)c(C)c3)ccc21 | . | . | . | . | . | 1
CC1=C(C(=O)Nc2ccc(C)cc2C)C(c2ccc(C(C)C)cc2)n2nc(C(F)(F)F)nc2N1 (stereo not given) | . | . | . | . | . | 2
Cc1cccc(C)c1OCC(O)CN1CCN(c2ccccc2)CC1 (stereo not given) | -1% | 2% | -1% | -15 | -4% | 63*
Cc1cccc(C)c1-n1nnnc1C(C1CC1)N1CCN(C/C=C/c2ccccc2)CC1 (stereo not given) | . | . | . | -79* | . | 1
COc1ccc(-c2cc(C(F)(F)F)nc(N3CCOCC3)n2)cc1OC | 5% | 0% | -2% | 5 | -3% | 2
CCOC(=O)N1CCN(C2CC(=O)N(c3ccc(C)cc3)C2=O)CC1 (stereo not given) | 5% | 0% | -1% | -63* | -4% | -11
Oc1ccccc1C=NCc1ccccc1 | . | . | . | . | . | -6
O=C(NCCN1CCC(n2c(=O)[nH]c3ccccc32)CC1)c1c(F)cccc1F | . | . | . | -92* | . | -12
CCCCC(CC)COC(=O)C(C#N)=C(c1ccccc1)c1ccccc1 (stereo not given) | 12% | -6% | 0% | -74* | 1% | -93
Cc1ccc(-c2c[n+](CC(=O)Nc3nc(-c4ccccc4)cs3)c3n2CCC3)cc1 | -22% | 1% | -3% | 6 | 1% | -15
NC(=O)c1cc[n+](CC2=C(C(=O)[O-])N3C(=O)[C@@H](NC(=O)Cc4cccs4)[C@H]3SC2)cc1 | . | . | . | . | . | 7
O=c1[nH]c(SCc2ccccc2Cl)nc2c1CCCC2 | 15% | -1% | 2% | 55 | 2% | 31*
COC(=O)c1ccccc1NC(=O)c1ccc2nc(Cc3ccccc3)oc2c1 | . | . | . | . | . | -17
O=S(=O)(c1ccccc1)N1CCN(Cc2c(O)ccc3ccccc23)CC1 | 3% | 0% | 2% | 4 | 0% | 6
CC(=O)N1CCCC(C)(C(=O)Nc2ccc3nc(C)ccc3c2)C1 (stereo not given) | . | . | . | -52* | . | 4

High-throughput results deposited in PubChem BioAssay by National Center for Advancing Translational Sciences (NCATS).
